The source of these data is PMC5700166.

The target in this test is GST-Hu-p50 (Homo sapiens, UniProt P19838 7-356). Kind of test: protein-binding microarray (PBM); PBM: ~300 nM protein, 6 mM HEPES pH 7.8, 80 mM KCl, 0.5 mM EDTA, 0.5 mM EGTA, 6% glycerol, 35 ng/ul poly-dIdC, 1% milk, 1 h, room temperature; Ap Aiptasia and Nv Nematostella (sea anemones) / Co Capsaspora / Aq Amphimedon (sponge) / Dm Drosophila / Hu human; RHD is the Rel homology domain; high values mean tight binding. To be noted: dsDNA, one strand shown.
Sequence of GST-Hu-p50 (P19838 7-356): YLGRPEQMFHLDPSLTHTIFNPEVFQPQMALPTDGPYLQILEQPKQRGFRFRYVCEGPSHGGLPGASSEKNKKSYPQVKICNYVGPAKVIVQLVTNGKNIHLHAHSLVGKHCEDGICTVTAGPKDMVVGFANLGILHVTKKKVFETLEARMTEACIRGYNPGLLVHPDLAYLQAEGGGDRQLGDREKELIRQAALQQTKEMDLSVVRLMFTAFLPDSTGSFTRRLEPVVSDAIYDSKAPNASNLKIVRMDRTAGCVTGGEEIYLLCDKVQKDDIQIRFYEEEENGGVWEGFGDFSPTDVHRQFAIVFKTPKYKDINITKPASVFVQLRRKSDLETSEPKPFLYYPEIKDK
On to “CCGATTAACATCAAATTTTTCCCTGATGTTAATCGGGTCTTGATTCGCTTGACGCTGCTG”, for which the binding signal was 4.48 z-score.

In the case of “CCGATTAACATCAAAGATTTCCCTGATGTTAATCGGGTCTTGATTCGCTTGACGCTGCTG”, the binding signal amounted to 4.86 z-score. Regarding “CCGATTAACATCAATAAAGTCCCTGATGTTAATCGGGTCTTGATTCGCTTGACGCTGCTG”, the binding signal came to 5.23 z-score. With “CCGATTAACATCACGGAATTTTCTGATGTTAATCGGGTCTTGATTCGCTTGACGCTGCTG” the figure was 1.13 z-score. The result for “CCGATTAACATCAGGAACACCCCTGATGTTAATCGGGTCTTGATTCGCTTGACGCTGCTG” reads 2.26 z-score. “CCGATTAACATCACCGTTTAAGCTGATGTTAATCGGGTCTTGATTCGCTTGACGCTGCTG” yielded a binding signal of 1.15 z-score. The result for “CCGATTAACATCATGAAGACCCCTGATGTTAATCGGGTCTTGATTCGCTTGACGCTGCTG” reads 1.77 z-score. The result for “CCGATTAACATCAATTTATCCCCTGATGTTAATCGGGTCTTGATTCGCTTGACGCTGCTG” reads 4.37 z-score. With “CCGATTAACATCACCGTTTTCCCTGATGTTAATCGGGTCTTGATTCGCTTGACGCTGCTG” the figure was 3.18 z-score; with “CCGATTAACATCAGGAATCACCCTGATGTTAATCGGGTCTTGATTCGCTTGACGCTGCTG”, 3.31 z-score. In the case of “CCGATTAACATCACGGGATTTTCTGATGTTAATCGGGTCTTGATTCGCTTGACGCTGCTG”, the binding signal was 4 z-score. With “CCGATTAACATCAGGGGAACTCATGATGTTAATCGGGTCTTGATTCGCTTGACGCTGCTG” the figure was 4.82 z-score; with “CCGATTAACATCAGGGGAATGGATGATGTTAATCGGGTCTTGATTCGCTTGACGCTGCTG”, 4.59 z-score. The result for “CCGATTAACATCAGCATTTTCCCTGATGTTAATCGGGTCTTGATTCGCTTGACGCTGCTG” reads 3.25 z-score; that for “CCGATTAACATCAAAATTTTCCTTGATGTTAATCGGGTCTTGATTCGCTTGACGCTGCTG”, 1.03 z-score; that for “CCGATTAACATCACTTTTTTCCCTGATGTTAATCGGGTCTTGATTCGCTTGACGCTGCTG”, 3.53 z-score.

Sequence “CCGATTAACATCACCGGATTTCCTGATGTTAATCGGGTCTTGATTCGCTTGACGCTGCTG” returned a binding signal of 2.28 z-score.

“CCGATTAACATCACGGAAATTTATGATGTTAATCGGGTCTTGATTCGCTTGACGCTGCTG”: the binding signal was determined as 1.44 z-score. With “CCGATTAACATCACGATTTTCCCTGATGTTAATCGGGTCTTGATTCGCTTGACGCTGCTG” the figure was 3.78 z-score; with “CCGATTAACATCAAAATTCCCTCTGATGTTAATCGGGTCTTGATTCGCTTGACGCTGCTG”, 5.19 z-score.

In turn, “CCGATTAACATCAAAAGTTTCCCTGATGTTAATCGGGTCTTGATTCGCTTGACGCTGCTG” showed a binding signal of 5.09 z-score.

As to “CCGATTAACATCAGGGGTATACCTGATGTTAATCGGGTCTTGATTCGCTTGACGCTGCTG”, the binding signal came to 1.99 z-score. “CCGATTAACATCAGGGAACGCCCTGATGTTAATCGGGTCTTGATTCGCTTGACGCTGCTG” registered a binding signal of 2.04 z-score. With “CCGATTAACATCACCGAACTAACTGATGTTAATCGGGTCTTGATTCGCTTGACGCTGCTG” the figure was 1.23 z-score; with “CCGATTAACATCAGGAAACACCCTGATGTTAATCGGGTCTTGATTCGCTTGACGCTGCTG”, 3.48 z-score; with “CCGATTAACATCAGGAAAAGTCCTGATGTTAATCGGGTCTTGATTCGCTTGACGCTGCTG”, 1.57 z-score. In turn, “CCGATTAACATCAGGGAAGGACCTGATGTTAATCGGGTCTTGATTCGCTTGACGCTGCTG” yielded a binding signal of 1.18 z-score. Take “CCGATTAACATCAATAAATTTCCTGATGTTAATCGGGTCTTGATTCGCTTGACGCTGCTG”: the binding signal worked out at 1.15 z-score. “CCGATTAACATCACGTTTTTCCCTGATGTTAATCGGGTCTTGATTCGCTTGACGCTGCTG” displayed a binding signal of 3.49 z-score. The result for “CCGATTAACATCACCCGAGTGCGTGATGTTAATCGGGTCTTGATTCGCTTGACGCTGCTG” reads 1.1 z-score; that for “CCGATTAACATCAGAGTTTTCCCTGATGTTAATCGGGTCTTGATTCGCTTGACGCTGCTG”, 3.99 z-score; that for “CCGATTAACATCAAATAATTCCCTGATGTTAATCGGGTCTTGATTCGCTTGACGCTGCTG”, 5.03 z-score. With “CCGATTAACATCAACGTTTTCCCTGATGTTAATCGGGTCTTGATTCGCTTGACGCTGCTG” the figure was 3.09 z-score; with “CCGATTAACATCAACCAATCCCCTGATGTTAATCGGGTCTTGATTCGCTTGACGCTGCTG”, 4.9 z-score. The result for “CCGATTAACATCATGTCTATCGGTGATGTTAATCGGGTCTTGATTCGCTTGACGCTGCTG” reads 1.14 z-score; that for “CCGATTAACATCAGGAAATACCATGATGTTAATCGGGTCTTGATTCGCTTGACGCTGCTG”, 1.08 z-score.

Regarding “CCGATTAACATCAATTTTTGCCCTGATGTTAATCGGGTCTTGATTCGCTTGACGCTGCTG”, the binding signal is 1.07 z-score. With “CCGATTAACATCAACCAATTCCCTGATGTTAATCGGGTCTTGATTCGCTTGACGCTGCTG” the figure was 2.54 z-score; with “CCGATTAACATCAGGGGATTAAATGATGTTAATCGGGTCTTGATTCGCTTGACGCTGCTG”, 4.87 z-score; with “CCGATTAACATCAGGGGAAAGCATGATGTTAATCGGGTCTTGATTCGCTTGACGCTGCTG”, 4.81 z-score.
